Source: PMC4552634, “A New Set of Chemical Starting Points with Plasmodium falciparum Transmission-Blocking Potential for Antimalarial Drug Discovery” (PLoS ONE, 2015)
About 3,200 (25%) of roughly 13,000 compounds showed an effect of 50% or more. The list shows a part of the results.

Test system: P. falciparum stage V gametocytes
Design: BacTiter-Glo ATP luminescence viability of purified stage V gametocytes in 384-well plates, per cent inhibition versus DMSO
Details: 48 h, 5 µM; inhibitor

Row | Compound | % Inhibition [%]
1 | C=CCn1c(SCC(=O)Nc2cc(C)ccc2OC)nc2sc(C)cc2c1=O [TCMDC-123737] | -0.9433
2 | Cc1cccc2[nH]c(-c3cccc(-c4cccc(NC(=O)c5cnccc5C(F)(F)F)c4)c3)nc12 [TCMDC-137118] | 53.02
3 | CC(Cc1ccc(OCCCCOc2ccccc2)cc1)NCCC1CCCN1C (stereo not drawn) [TCMDC-140017] | 116.2
4 | COc1ccc(CN2CCCC(N3CC4(OC3=O)c3ccccc3-c3ccccc34)C2)c(O)c1 (stereo not drawn) [TCMDC-136068] | 22.8
5 | CCOc1cccc(C(=O)Nc2ccc(-c3nc4ccccc4[nH]3)cc2)c1 [TCMDC-123752] | 24.98
6 | COc1cccc(C(=O)Nc2nonc2-c2ccc(OC)c(OC)c2)c1 [TCMDC-125403] | 43.85
7 | O=C(Nc1ccc(Cl)c(C(F)(F)F)c1)c1ccc(C(=O)Nc2ccc(Cl)c(C(F)(F)F)c2)cc1 [TCMDC-125581] | -42.79
8 | CCc1ccc(-n2cc(C(=O)c3cc(Br)ccc3O)cc(C#N)c2=O)cc1 [TCMDC-125186] | 9.775
9 | CCc1ccc(C2CCN(CCCCNC(=O)c3ccc(NC(=O)c4ccc(Cl)cc4)cc3)CC2)c(OCCO)c1 [TCMDC-138703] | 131.2
10 | CCCOc1ccc2ccccc2c1CNCCCCCCNCc1c(OCCC)ccc2ccccc12 [TCMDC-137966] | 143.6
11 | O=C(Nc1ccc(Cl)cc1)N(CC1CC2CCC(C1)N2Cc1ccc(C(F)(F)F)cc1)c1ccc(N2CCOCC2)c(F)c1 (stereo not drawn) [TCMDC-135859] | 42.25
12 | OC(CNCc1cccc(Oc2ccc(Cl)cc2)c1)c1cccc(C(F)(F)F)c1 (stereo not drawn) [TCMDC-140301] | -22.32
13 | Cc1cc(NCc2ccc(F)cc2)nc2cc(O)ccc12 [TCMDC-124412] | 9.894
14 | Cc1cc(OCC(=O)Nc2ccc(-c3nc4ccccc4[nH]3)cc2)cc(C)c1Cl [TCMDC-125674] | -10.97
15 | O=C(NCCN1CCCC1)c1cccc(Nc2nccc(Nc3ccc(Oc4ccccc4)cc3)n2)c1 [TCMDC-138602] | -15.16
16 | CCOc1ccc2nc(C)cc(NN=Cc3ccccc3F)c2c1 [TCMDC-142092] | 61.8
17 | Cc1cc2nc(-c3ccc(SCC(=O)Nc4ccc5c(c4)OCCO5)nc3)[nH]c2cc1C [TCMDC-125353] | 21.88
18 | CCN(CC)CCN(Cc1ccc(-c2ccc(C(F)(F)F)cc2)cc1)C(=O)Cn1c(CCC2CCCCC2)nc(=O)c2ccccc21 [TCMDC-141056] | 47.99
19 | O=C(Nc1ccccc1)Nc1cccc(-c2ccc(-c3nc4ccc(C(F)(F)F)cc4[nH]3)cc2)c1 [TCMDC-133151] | -20.54
20 | CCN1CCN(CCCNc2c3ccc(Cl)cc3nc3ccc(OC)cc23)CC1 [TCMDC-137586] | 86.55
21 | Cc1[nH]c2ccccc2c1C(=O)C(C)Sc1nnc(-c2ccccc2Br)[nH]1 (stereo not drawn) [TCMDC-125114] | 93.54
22 | O=C(Nc1ccc(Cn2ncc(N3CCCNCC3)c(Cl)c2=O)cc1)Nc1ccc(SC(F)(F)F)cc1 [TCMDC-133320] | -14.71
23 | CCNc1nc(OCC(F)(F)F)nc(N(c2ccccc2)c2ccccc2)n1 [TCMDC-125801] | -11.7
24 | Cc1[nH]c(C)c(-c2ccc(CCc3ccc(N)cc3)cc2)c(=O)c1Cl [TCMDC-135678] | 70.67
25 | O=S(=O)(Nc1ccc2nccc(N3CCNCC3)c2c1)c1ccc2oc3ccccc3c2c1 [TCMDC-139406] | -1.818
